The structures appear in SMILES notation. ± gives the standard deviation of the averaged measurements.

Chain of MurC (C4ZRI6 whole entry, looked up): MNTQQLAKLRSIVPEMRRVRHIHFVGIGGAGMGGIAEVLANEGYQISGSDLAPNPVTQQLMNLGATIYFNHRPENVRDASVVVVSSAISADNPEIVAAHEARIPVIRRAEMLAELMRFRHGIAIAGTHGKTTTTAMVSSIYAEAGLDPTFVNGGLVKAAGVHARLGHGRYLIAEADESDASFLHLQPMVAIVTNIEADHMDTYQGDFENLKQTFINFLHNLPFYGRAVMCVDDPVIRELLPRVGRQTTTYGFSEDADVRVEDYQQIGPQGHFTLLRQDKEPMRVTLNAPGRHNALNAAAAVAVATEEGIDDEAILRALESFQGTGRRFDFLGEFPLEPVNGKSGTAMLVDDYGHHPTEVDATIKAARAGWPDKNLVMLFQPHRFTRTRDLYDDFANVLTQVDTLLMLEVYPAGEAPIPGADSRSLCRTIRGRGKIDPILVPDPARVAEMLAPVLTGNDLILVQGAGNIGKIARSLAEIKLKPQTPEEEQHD

For this assay, the target named is MurC (UniProt C4ZRI6). In words: relative enzymatic activity vs untreated control (fraction); higher = less inhibition. As to conditions: 100 µM; incubation time: 2 h at 37 C. As to the method:
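In vitro enzymatic inhibition assays (ProFoldin kits) for 12 purified essential E. coli enzymes or complexes, each treated with 218 active antibacterial compounds at 100 µM for 2 h at 37°C. Read-outs were fluorescence or absorbance (phosphate detection, dye binding), converted to activity via standard curves and expressed relative to untreated DMSO controls.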
Consider `CC1CCC2(C)C(C=O)=CCCC2C1(C)CC1OC(O)C(=O)C12CO2` (stereo unspecified), for which the relative enzymatic activity turned out to be 0.933 ± 0.1. Compound `CC[C@H]1OC(=O)[C@H](C)[C@@H](O[C@H]2C[C@@](C)(OC)[C@@H](O)[C@H](C)O2)[C@H](C)[C@@H](O[C@@H]2O[C@H](C)C[C@H](N(C)C)[C@H]2O)[C@](C)(OC)C[C@@H](C)C(=O)[C@H](C)[C@@H](O)[C@]1(C)O` returned a relative enzymatic activity of 1.01 ± 0.14. The compound `Cc1cn([C@H]2C[C@H](N=[N+]=[N-])[C@@H](CO)O2)c(=O)[nH]c1=O` yielded a relative enzymatic activity of 1.08 ± 0.11. The compound `NC[C@H]1O[C@H](O[C@H]2[C@H](O)[C@@H](O[C@H]3O[C@H](CO)[C@@H](O)[C@H](N)[C@H]3O)[C@H](N)C[C@@H]2N)[C@H](N)C[C@@H]1O` returned a relative enzymatic activity of 0.918 ± 0.078. In turn, `COC1C=COC2(C)Oc3c(C)c(O)c4c(O)c(c(C=NN5CCN(C6CCCC6)CC5)c(O)c4c3C2=O)NC(=O)C(C)=CC=CC(C)C(O)C(C)C(O)C(C)C(OC(C)=O)C1C` (stereo unspecified) gave a relative enzymatic activity of 0.182 ± 0.016. In the case of `CC(NCCCc1cccc(C(F)(F)F)c1)c1cccc2ccccc12.Cl` (stereo unspecified) it was 0.985 ± 0.092. The compound `CCn1nc(C(=O)O)c(=O)c2cc3c(cc21)OCO3` gave a relative enzymatic activity of 1.01 ± 0.11. `O=C1CN(/N=C/c2ccc([N+](=O)[O-])o2)C(=O)N1` showed a relative enzymatic activity of 1.33 ± 0.34. `CO/N=C(\C(=O)N[C@@H]1C(=O)N2C(C(=O)O)=C(CSc3nnnn3C)CS[C@H]12)c1csc(N)n1`: the relative enzymatic activity stood at 1.05 ± 0.082. Regarding `Nc1nc(C(=CCC(=O)O)C(=O)NC2C(=O)N3C(C(=O)O)=CCSC23)cs1` (stereo unspecified), the relative enzymatic activity was 0.885 ± 0.2. In the case of `CN1CCN(c2cc3c(cc2F)c(=O)c(C(=O)O)cn3-c2ccc(F)cc2)CC1.Cl`, the relative enzymatic activity was determined as 0.9809 ± 0.0032. In turn, `CC(C)(ON=C(C(=O)NC1C(=O)N2C(C(=O)[O-])=C(C[n+]3ccccc3)CSC12)c1csc(N)n1)C(=O)O` (stereo unspecified) yielded a relative enzymatic activity of 0.704 ± 0.14. On to `CON=C1CN(c2nc3c(cc2F)c(=O)c(C(=O)O)cn3C2CC2)CC1CN.CS(=O)(=O)O` (stereo unspecified), for which the relative enzymatic activity worked out at 0.669 ± 0.18. Compound `CN(C)C1C(O)=C(C(N)=O)C(=O)C2(O)C(O)=C3C(=O)c4c(O)cccc4C(C)(O)C3CC12.Cl` (stereo unspecified) showed a relative enzymatic activity of 1.05 ± 0.039.

The compound `C=C1c2cccc(O)c2C(=O)C2=C(O)C3(O)C(=O)C(C(N)=O)=C(O)C(N(C)C)C3C(O)C12.Cl` (stereo unspecified) had a relative enzymatic activity of 1.079 ± 0.0059. Consider `COc1ccc(Cc2cnc(N)nc2N)cc1OC`, for which the relative enzymatic activity is 1.1 ± 0.079. Under `NCc1ccccc1CC(=O)NC1C(=O)N2C(C(=O)O)=C(CSc3nnnn3CC(=O)O)CSC12` (stereo unspecified) stands 1.05 ± 0.17; under `CO/N=C(\C(=O)N[C@@H]1C(=O)N2C(C(=O)O)=C(C[n+]3ccn4ncccc43)CS[C@H]12)c1nsc(N)n1`, 0.964 ± 0.082; under `C=CC1=C(C(=O)O)N2C(=O)[C@@H](NC(=O)/C(=N\OCC(=O)O)c3csc(N)n3)[C@H]2SC1`, 1.12 ± 0.017. `CCn1cc(C(=O)O)c(=O)c2cnc(N3CCNCC3)nc21` came in with a relative enzymatic activity of 0.99 ± 0.052. `NCCONC(=O)[C@@H]1CC[C@@H]2CN1C(=O)N2OS(=O)(=O)O` registered a relative enzymatic activity of 0.944 ± 0.034. Under `N[C@@H]1CN(c2c(F)cc3c(=O)c(C(=O)O)cn([C@@H]4C[C@@H]4F)c3c2Cl)CC12CC2` stands 0.971 ± 0.044; under `CCN1CCN(c2cc3c(cc2F)c(=O)c(C(=O)O)cn3C2CC2)CC1`, 0.8357 ± 0.0041; under `Oc1c(Cl)cc(Cl)c(Cl)c1Cc1c(O)c(Cl)cc(Cl)c1Cl`, 3.59 ± 0.79.

`CC(C)(O/N=C(\C(=O)N[C@@H]1C(=O)N2C(C(=O)O)=C(C[n+]3ccccc3)CS[C@H]12)c1csc(N)n1)C(=O)O` showed a relative enzymatic activity of 1.02 ± 0.022. In the case of `COC(=O)N/N=C/c1ccc([N+](=O)[O-])o1` it was 1.01 ± 0.15; in that of `N[C@@H]1CC[C@@H](c2ccc(Cl)c(Cl)c2)c2ccccc21`, 0.806 ± 0.12. Under `C[C@H]1[C@H](NC(=O)/C(=N\OC(C)(C)C(=O)O)c2csc(N)n2)C(=O)N1S(=O)(=O)O` stands 1.29 ± 0.45; under `CON=C(C(=O)NC1C(=O)N2C(C(=O)O)=C(CSC(=O)c3ccco3)CSC12)c1csc(N)n1.Cl` (stereo unspecified), 0.89 ± 0.22. Under `C=CC1=C(C(=O)O)N2C(=O)[C@@H](NC(=O)/C(=N\O)c3csc(N)n3)[C@H]2SC1` stands 1 ± 0.028.

With `O=C1CN(N=Cc2ccc([N+](=O)[O-])o2)C(=O)N1`, the relative enzymatic activity turned out to be 1.051 ± 0.0033.

These data come from the supplement of paper PMC9446081.
